Measurements taken from PubChem BioAssay (NCI).
This is part of a sample that, as a whole, favours compounds with a hit. Of some 83,000 tested, about 20% had one in any assay.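 Treatment: one concentration, 48 hours, 96-well format. Scoring: percent growth, with anything below 10 considered active.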 A number with no mark means an inactive call. Active and inactive are the calls of the source.

Legend:
Experiment in all cases: NCI-60 one-dose screen, 48 h (100 = growth as untreated, 0 = no growth, -100 = all killed)
Conditions in all cases: 10 µM unless noted
[1] = system: NCI-H23 lung
[2] = system: NCI-H226 lung
[3] = system: NCI-H322M lung
[4] = system: HOP-62 NSCLC
[5] = system: NCI-H460 lung
[6] = system: A549/ATCC NSCLC
[7] = system: 786-0 renal
[8] = system: COLO 205 colon
[9] = system: DU-145 prostate
[10] = system: NCI-H522 lung

Structure (SMILES)	growth [1]	growth [2]	growth [3]	growth [4]	growth [5]	growth [6] [%]	growth [7]	growth [8]	growth [9]	growth [10]
Cn1cnc([N+](=O)[O-])c1S(=O)(=O)Oc1ccc(Cl)cc1	96%	97.8%	104%	92.3%	103%	96	94.4%	-90% (active)	81.5%	
O=C(O)C(=O)O	15.2%	96.6%	95.2%	108%	111%		96.9%	108%	99.6%	33.1%
Nc1nc(Cl)c2[nH]cnc2n1	87%	101%	93.1%	95.2%	86.9%		96.8%	103%	119%	96.2%
CC(C)COCC(CN(Cc1ccccc1)c1ccccc1)N1CCCC1 (stereo not drawn)	60.7%	65.8%	78.8%	71.3%	43.8%		68.2%	40.1%	70%	32.1%
C[n+]1ccc(Nc2ccc(NC(=O)c3ccc(Nc4cc[n+](C)c5ccc(N)cc45)cc3)cc2)cc1	104%	82.6%	146%	102%	82.6%		97%	92.8%	119%	109%
C=CCCCCCCCCC(=O)[O][Sn]([CH2]CCC)([CH2]CCC)[CH2]CCC	-86.2% (active)	-52.7% (active)	-88.7% (active)	-94.7% (active)	-83.3% (active)		-96% (active)	-86% (active)	-95.2% (active)	-53% (active)
CN(C)CCCN1c2nc3ccccc3cc2Sc2cc3ccccc3nc21	-34.2% (active)	40.1%	18%	32%	-89.1% (active)		-86.3% (active)	-89.2% (active)		-67.7% (active)
CCCC[N+](CCCC)=c1ccc2nc3c(C)cc(N(CC)CC)cc3sc-2c1	-36.2% (active)	18.4%	27.6%	-23.4% (active)	2.83% (active)	16.7		-41.1% (active)	13.7%	-17.1% (active)
CC[N+](C)(CC)CCCC(C)Nc1ccnc2cc(Cl)ccc12 (stereo not drawn)	102%	96.3%	96.5%	113%	102%	107		107%	97.7%	108%
COc1ccc(CCN2CCCN3C2=Nc2ccccc2S3(=O)=O)cc1	28.8%	61.7%	59.6%	52.5%	13.4%	31.7		1.13% (active)	23%	17.3%
O=C(NN(C(=O)c1ccccc1)c1cccs1)c1ccccc1	103%	99.8%	94%	97%	116%		100%	106%	123%	91.3%
C[N+]1(CCc2ccccc2)CCC(CCC2CC[N+](C)(CCc3ccccc3)CC2)CC1 (stereo not drawn)	87.4%	92.1%	120%	66.9%	103%		110%	104%	117%	98.8%
COc1ccc(C(=O)C(C)Br)cc1OC (stereo not drawn)	90.7%	96.1%	99%	106%	103%		95.5%	23.3%	107%	-10.4% (active)
O=[N+]([O-])c1ccc2c(c1)S(=O)c1cc([N+](=O)[O-])ccc1N2	103%	91.9%	117%	67.3%	96.4%		108%	108%	116%	97%
O=C1C2C3C=CC(O3)C2C(=O)N1Nc1ccccc1 (stereo not drawn)	106%	109%	124%	117%	112%	103	107%	124%	112%	
O=C(/C=C/c1ccccc1)CC(c1ccccc1)N1CCOCC1 (stereo not drawn)	96.6%	99.5%	121%	102%	106%	63	4.06% (active)	76.3%	91.3%	
c1ccc2c(c1)[nH]c1c2cc[n+]2cc3c(cc12)CCCC3	40.6%	35.5%	29.8%	18.8%	15.2%	64	48.7%	36.3%	40.9%	
C=CCOc1ccc2c(c1)CC[C@@H]1[C@@H]2CC[C@@]2(C)[C@H]1CC[C@]2(C)O	92.8%	104%	81.2%	109%	46.3%	80.3	93.8%	75.6%	121%	
NC(=O)NN=C(C1CC1)C1CC1	93.8%	109%	110%	104%	106%	103	107%	105%	116%	
Cc1cc(C(=O)O)c(C)cc1C(=O)O	107%	101%	76.8%	93.5%	119%	103	101%	120%	120%	
COc1ccc(-c2oc3cc(O)c(OC)c(O)c3c(=O)c2OC)cc1O	16.1%	73.5%	46.7%	43%	1.5% (active)	19.7	23.2%	101%	-18.4% (active)	
CCCOc1ccc2c(c1)CC[C@@H]1[C@@H]2CC[C@@]2(C)[C@H]1CC[C@]2(C)O	93.2%	92.3%	71.4%	89.7%	35.8%	63.7	90.3%	28.2%	91.6%	
c1ccc(-n2nnnc2-c2cccc3ccccc23)cc1	52.1%	79.3%	30.2%	25.9%	9.98% (active)	34.5	24.7%	-17.8% (active)	7.52% (active)	
CCOc1nc(-c2ccccc2)cc2c(O)c(C(=O)n3nc(C)cc3C)[nH]c(=O)c12	97.6%	91.8%	103%	105%	107%	102	100%	108%	111%	
Cc1cc(C)n(C(=O)c2nn(-c3ccc(Cl)cc3)cc2O)n1	9.42% (active)	44.9%	37.2%	47.8%	5.55% (active)	11.6	95.7%	106%	30%	
Cc1nn(-c2ccccc2)c(Cl)c1C(CC(=O)c1ccc(Cl)cc1)CC(=O)c1ccc(Cl)cc1	87.2%	88.6%	99%	97.8%	90.1%	84.3	81.8%	98.5%	103%	
CCN(CC)CCNc1ccc(Cl)cc1Cl	101%	108%	94.9%	95.8%	107%	107	104%	108%	107%	
Nc1ccccc1-c1ccc([N+](=O)[O-])cc1	68.7%	87.6%	57%	53.1%	33.6%	63.3	46.7%	23.8%	59.3%	
Clc1ccc(-n2cnc3c(Cl)ncnc32)cc1Cl	87%	102%	64.8%	83.6%	101%	95.5	98.7%	92.2%	76.6%	
NNC(=O)C1CC2c3ccccc3C1c1ccccc12 (stereo not drawn)	101%	101%	116%	112%	115%	113	105%		115%	
